Rin1-Abl PPI inh: inhibitors of human Rin1-Abl protein interaction; P00519+Q13671; TR-FRET Rin1/Abl binding, biochemical; inhibition, % at 7.35 µM; 0.4% of 360,000 active; AID 588664; in the data active = inhibition above about 5%, passing the limit was not always enough
LEDGF integ inh: blocks HIV-1 LEDGF/p75-dependent DNA integration. AID 743269. inhibition, % at 3.7 µM. 0.64% of 370,000 active. TR-FRET IN-LEDGF/p75 DNA integration, Eu/Cy5;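 active = inhibition above the screen-wide mean plus 3 SD, cut at about 13% in these data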;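 note: signal is the Cy5 over europium emission ratio at 671 and 618 nm; 0% = plate median of compound wells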
UHRF1 MBD2 ctr: UHRF1 methyl-DNA binding inhibition; Q96T88; UHRF1 binding to methylated oligo, TR-FRET; inhibition, % at 4.4 µM; 0.75% of 370,000 active; AID 687016; in the data active = inhibition above about 21%;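 note: UHRF1 SRA domain binding a hemimethylated CpG hairpin DNA probe; 0% = median of test compound wells and 100% = reference inhibitor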
MBD2 DNA inh: blocks human MBD2 binding to methylated DNA; Q9UBB5; TR-FRET, MBD2 binding to methylated oligonucleotide; inhibition, % at 4.4 µM; 0.31% of 370,000 active; AID 686964; in the data active = inhibition above about 13%
Target sequence (Q9UBB5 whole entry, looked up): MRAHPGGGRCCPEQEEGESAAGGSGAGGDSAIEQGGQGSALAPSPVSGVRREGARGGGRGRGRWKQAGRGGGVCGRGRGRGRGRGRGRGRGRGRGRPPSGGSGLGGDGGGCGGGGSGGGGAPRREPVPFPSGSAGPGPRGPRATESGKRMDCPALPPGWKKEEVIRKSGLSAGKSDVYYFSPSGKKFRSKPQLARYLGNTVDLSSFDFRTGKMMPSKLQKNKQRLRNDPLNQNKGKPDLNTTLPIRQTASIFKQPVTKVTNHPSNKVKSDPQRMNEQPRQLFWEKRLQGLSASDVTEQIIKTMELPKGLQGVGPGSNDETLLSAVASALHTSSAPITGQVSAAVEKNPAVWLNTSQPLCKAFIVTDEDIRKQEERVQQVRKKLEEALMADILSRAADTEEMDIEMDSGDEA
Neddyl block: inhibitors of human cullin neddylation | TR-FRET cullin neddylation, biochemical | calls only at 25 µM | 0.58% of 360,000 active; in the data active = inhibition above about 36%
KLK7 zymogen act: proKLK7 (human) activation, primary screen | AID 652039 | purified proKLK7, EDANS-DABCYL substrate fluorescence; 100% is mature enzyme control, 0% vehicle | activation, % at 7 µM | P49862 | 0.9% of 370,000 active;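 active = activation above the mean of all tested compounds plus 3 SD, computed per campaign excluding outliers beyond control limits, cut at about 13% in these data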
Neddyl inh conf: confirmation of human cullin neddylation inhibitors | shares compounds with Neddyl block | TR-FRET cullin neddylation biochemical assay | calls only at 25 µM | 13% of 1,800 active | AID 652217; in the data active = inhibition above about 40%;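 note: neddylation substrate is the cullin 1 ring ligase complex with SKP2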
Numbers without * were called inactive. A selection: hits, their analogues and other compounds. The true share with any hit is near 3.1%.

How did CC1CCC2(CCC(=O)N2CCCOC(=O)Nc2cccc(C(F)(F)F)c2)CC1 (stereo not drawn) do in these assays?
LEDGF integ inh: -2; UHRF1 MBD2 ctr: 1; MBD2 DNA inh: -3; KLK7 zymogen act: 1

How did COc1ccccc1COCC(O)CN(Cc1ccco1)Cc1ccccc1O (stereo not drawn) do in these assays?
Rin1-Abl PPI inh: -2; LEDGF integ inh: -1; UHRF1 MBD2 ctr: 25*; MBD2 DNA inh: 1; Neddyl block: inactive; KLK7 zymogen act: 1

What do the screens show for `C#CCOc1ccc(/C=C2/C(=O)N(c3ccc(S(N)(=O)=O)cc3)N=C2C)cc1OC`?
Rin1-Abl PPI inh: 5; LEDGF integ inh: 5; UHRF1 MBD2 ctr: -1; MBD2 DNA inh: -1; Neddyl block: inactive; KLK7 zymogen act: 0

Results for Cc1cc2nc(-c3ccco3)c(CC(C)(C)C)n2c(C)c1Br ?
Rin1-Abl PPI inh: 0; LEDGF integ inh: 6; UHRF1 MBD2 ctr: 10; MBD2 DNA inh: -3; Neddyl block: inactive; KLK7 zymogen act: 0

What do the screens show for `Cc1cc(F)ccc1S(=O)(=O)Nc1ccccc1C(=O)NC1CCN(Cc2ccccc2)CC1`?
Rin1-Abl PPI inh: 0; LEDGF integ inh: 0; UHRF1 MBD2 ctr: 5; MBD2 DNA inh: 3; Neddyl block: active; KLK7 zymogen act: 2; Neddyl inh conf: active

How did Cc1ccc(-c2c(C(=O)N/N=C/c3ccc(OC(C)C)cc3)nnn2-c2nonc2N)cc1 do in these assays?
Rin1-Abl PPI inh: -4; LEDGF integ inh: -4; UHRF1 MBD2 ctr: -1; MBD2 DNA inh: -2; Neddyl block: active; KLK7 zymogen act: -13; Neddyl inh conf: inactive

How did Cc1ccc(NC(=O)N2CCCC2C(=O)NCCc2ccccc2)cc1 (stereo not drawn) do in these assays?
Rin1-Abl PPI inh: 2; LEDGF integ inh: -1; UHRF1 MBD2 ctr: 1; MBD2 DNA inh: 3; Neddyl block: inactive; KLK7 zymogen act: 0

Results for c1csc(-c2nc3nc4ccccc4nc3n2Cc2ccc3c(c2)OCO3)c1 ?
Rin1-Abl PPI inh: -2; LEDGF integ inh: -2; UHRF1 MBD2 ctr: -3; MBD2 DNA inh: 0; Neddyl block: active; KLK7 zymogen act: 0; Neddyl inh conf: inactive

How did CC(=O)c1ccc(-c2cccc3nccn23)cc1 do in these assays?
Rin1-Abl PPI inh: -4; LEDGF integ inh: -1; UHRF1 MBD2 ctr: -1; MBD2 DNA inh: -3; Neddyl block: inactive; KLK7 zymogen act: -1

How did Cc1ccc2c(c1)COc1c3ccc(C(=O)NCCO)cc3nn1-2 do in these assays?
Rin1-Abl PPI inh: -3; LEDGF integ inh: 1; UHRF1 MBD2 ctr: -9; MBD2 DNA inh: -5; Neddyl block: active; KLK7 zymogen act: 11; Neddyl inh conf: active

How did CSc1cc(-c2ccc(Cl)cc2)c(C(=O)N2CCCC2)s1 do in these assays?
Rin1-Abl PPI inh: 1; LEDGF integ inh: 0; UHRF1 MBD2 ctr: -1; MBD2 DNA inh: -2; Neddyl block: inactive; KLK7 zymogen act: 0

Results for Cc1nn(C)c2nc(-c3cccs3)cc(C(F)(F)F)c12 ?
Rin1-Abl PPI inh: 4; LEDGF integ inh: 0; UHRF1 MBD2 ctr: 0; MBD2 DNA inh: -3; Neddyl block: active; KLK7 zymogen act: -3; Neddyl inh conf: inactive

Results for CCOC(=O)c1cc2nc(-c3ccccc3)cc(C)n2n1 ?
Rin1-Abl PPI inh: -3; LEDGF integ inh: -3; UHRF1 MBD2 ctr: -3; MBD2 DNA inh: 0; KLK7 zymogen act: 8

What do the screens show for `COC(=O)C1CCN(c2nc3ccccc3nc2C(C#N)C(=O)OCC(C)C)CC1` (stereo not drawn)?
Rin1-Abl PPI inh: -2; LEDGF integ inh: 1; UHRF1 MBD2 ctr: -2; MBD2 DNA inh: -9; Neddyl block: active; KLK7 zymogen act: 1; Neddyl inh conf: inactive

What do the screens show for `COCc1cc(C)nc2sc(C(=O)Nc3ccc(OC)cc3)c(N)c12`?
Rin1-Abl PPI inh: -3; LEDGF integ inh: -5; UHRF1 MBD2 ctr: 0; MBD2 DNA inh: -1; Neddyl block: active; KLK7 zymogen act: 2; Neddyl inh conf: active

How did CC(C)N(C)c1ncnc2c1ncn2[C@H]1CN(CCN2CCOCC2)C[C@@H](CO)O1 do in these assays?
Rin1-Abl PPI inh: 5; LEDGF integ inh: -4; UHRF1 MBD2 ctr: -1; MBD2 DNA inh: 5; Neddyl block: inactive; KLK7 zymogen act: 0

Compound activity from PubChem BioAssay.
